Mtb BioA inh: M. tuberculosis BioA enzyme inhibitors, primary screen, biochemical, plate reader, single point, HTS; AID 602481, 2012; 0.096% of 360,000 active; purified M. tuberculosis BioA enzyme; inhibition, % at 9.99 µM; in the data active = inhibition above about 40%
Yp Topo-I inh: Yersinia pestis topoisomerase I inhibitors, primary screen, biochemical, cleavage product accumulation, plate reader, single point | DNA topoisomerase I (Yersinia pestis CO92) | Y. pestis Topo-I cleavage product accumulation | activity, % at 10 µM | 0.064% of 360,000 active | AID 504884, 2011; in the data active = activity above about 50%, passing the limit was not always enough
TcdB GH inh: TcdB glycohydrolase inhibitors, primary screen, biochemical, single point, plate reader | Toxin B (Clostridioides difficile), P18177 | TcdB glycohydrolase enzymatic assay | inhibition, % at 9.99 µM | 0.24% of 350,000 active | AID 652162, 2013; in the data active = inhibition above about 10%
FadD28 FP inh: inhibitors of FadD28 bisubstrate probe binding, primary screen, biochemical, fluorescence polarization, single point. Mycobacterium tuberculosis FadD28 fatty-acid-AMP ligase. inhibition, % at 12.5 µM. 0.22% of 360,000 active; in the data active = inhibition above about 8.5%, passing the limit was not always enough
Vc quorum ag: inducers of Vibrio cholerae quorum light production without autoinducers, primary screen, BH1578 luxS cqsA deficient, single point | V. cholerae BH1578 lux reporter, luminescence, 6 h | activation, % at 18.7 µM | 0.16% of 350,000 active | AID 588436, 2011; in the data active = activation mostly above about 9.7%, no sharp cut-off
The depositor's hits bear a star; ! = not confirmed by another sample. In the library only some 0.61% were active in any assay of this set; here they are far more common.

`CCCCCCCCCCCCCCCC[n+]1cccc(C(=O)N(CC)CC)c1` gave Mtb BioA inh 18.2, Yp Topo-I inh -16.9, TcdB GH inh 2.8, FadD28 FP inh 13.7* and Vc quorum ag 0.9.
`Cc1ncc(CN2CCC(C(=O)Nc3ccc(Oc4cccnc4)cc3)CC2)cn1` gave Mtb BioA inh -1.7, Yp Topo-I inh 6.2, TcdB GH inh 1.2, FadD28 FP inh -2.7 and Vc quorum ag -0.5.
Cn1c(=O)c(NCCc2ccccc2)c2c3c(cccc31)C(=O)c1ccccc1-2 was read as Mtb BioA inh -74.0, Yp Topo-I inh 23.8 and FadD28 FP inh 93.0*.
For CCOC(=O)N1CCC(c2cc(=O)n3[nH]c(-c4ccccc4)cc3n2)CC1 the results were Mtb BioA inh -0.7, Yp Topo-I inh 2.4, TcdB GH inh 24.4*, FadD28 FP inh -1.9 and Vc quorum ag -0.2.
`Cc1ccc(C)c(S(=O)(=O)Nc2ccc(O)cc2)c1` gave Yp Topo-I inh -8.8, FadD28 FP inh -2.9 and Vc quorum ag inactive.
Cc1ccnc(N2C(=O)c3ccccc3C2=O)c1 was read as Mtb BioA inh 1.8, Yp Topo-I inh 5.7, TcdB GH inh 14.7* and Vc quorum ag inactive.
`C[C@@H]1CN([C@H](C)CO)C(=O)c2cc(C#Cc3cccc(F)c3)cnc2O[C@@H]1CN(C)C(=O)C1CCOCC1` gave Mtb BioA inh 3.3.
Nc1ccc(Nc2ccccc2)c(S(=O)(=O)O)c1 was read as Mtb BioA inh 3.0, Yp Topo-I inh 3.6, TcdB GH inh -2.8, FadD28 FP inh 81.0* and Vc quorum ag -4.2.
Screening CCN(CC)c1ccc(/C=N/NC(=O)c2ccc3nc[nH]c3c2)cc1 returned Mtb BioA inh 3.3, Yp Topo-I inh -13.0, TcdB GH inh 1.2, FadD28 FP inh 31.4* and Vc quorum ag inactive.
`CC(C)NC(=O)Nc1ccc2c(c1)C(=O)N([C@@H](C)CO)C[C@H](C)[C@@H](CN(C)CC1CCCCC1)O2` gave Mtb BioA inh 0.9 and TcdB GH inh 0.3.
Fc1ccc(-c2csc(=S)[nH]2)cc1 was read as Yp Topo-I inh 7.2, TcdB GH inh 19.4*, FadD28 FP inh 1.2 and Vc quorum ag -0.2.
For COc1ccc(CNCCc2ccc3c(c2)OCO3)cc1Br the results were Mtb BioA inh -1.8, Yp Topo-I inh 5.6, TcdB GH inh 11.1*, FadD28 FP inh inconclusive and Vc quorum ag -1.2.
CCCCN(c1nc2ccccc2nc1Cl)S(=O)(=O)c1ccc(C)cc1 was read as Yp Topo-I inh 54.8*, TcdB GH inh 1.0, FadD28 FP inh -1.6 and Vc quorum ag -0.6.
`Cc1cc(=O)oc2c(N)c(O)ccc12` gave Mtb BioA inh 0.5, Yp Topo-I inh 2.7, TcdB GH inh 11.6*, FadD28 FP inh 0.1 and Vc quorum ag -0.2.
`CSc1cccc(NC(=S)NC(=O)CCc2ccccc2)c1` gave Mtb BioA inh -1.5, Yp Topo-I inh 13.5, TcdB GH inh 2.1, FadD28 FP inh -4.6 and Vc quorum ag -0.9.
COCC(=O)N1CC[C@H]2[C@@H]1c1cc(-c3ccc(OC)cc3)ccc1N(C)[C@H]2CO was read as Mtb BioA inh 9.3 and TcdB GH inh 14.0*.
For CCCSC1=N/C(=C\C=C\c2ccco2)C(=O)S1 the results were Yp Topo-I inh -17.3, FadD28 FP inh 14.9* and Vc quorum ag inactive.
C[C@@H]1CN([C@@H](C)CO)C(=O)c2cccc(NC(=O)c3ccncc3)c2O[C@@H]1CN(C)C(=O)NC1CCCCC1 was read as Mtb BioA inh -0.6 and TcdB GH inh -1.1.
For COc1ccc(/C=C2\C(=O)N(c3c(Cl)cc(Cl)cc3Cl)N=C2NC(=O)c2cccc([N+](=O)[O-])c2)cc1 the results were Mtb BioA inh 0.0, Yp Topo-I inh -9.7, FadD28 FP inh 8.4* and Vc quorum ag -0.6.
Screening CCOC(=O)[C@@H]1[C@H]2COc3ccc(Br)cc3[C@@H]2N2C(=O)N(c3ccc(Br)cc3)C(=O)[C@]12C returned Mtb BioA inh 17.5, Yp Topo-I inh -2.9, TcdB GH inh 13.8*!, FadD28 FP inh -2.5 and Vc quorum ag 0.4.
Screening COc1cc(NC(=O)CCc2nnc3ccc(N4CCC(C)CC4)nn23)cc(OC)c1 returned Mtb BioA inh -0.2, Yp Topo-I inh 3.8, TcdB GH inh 10.3*, FadD28 FP inh -3.3 and Vc quorum ag -1.1.
Screening Nc1cc(C(=O)O)c(N)c2c1C(=O)c1ccccc1C2=O returned Yp Topo-I inh 16.1, FadD28 FP inh 8.3* and Vc quorum ag inactive.
`COc1ccc(C)cc1NC(=O)C(OC(=O)C1=NNC(=O)CC1)c1ccccc1` (stereo not given) gave Mtb BioA inh -2.8, Yp Topo-I inh 1.6, TcdB GH inh 12.7*, FadD28 FP inh -1.7 and Vc quorum ag inactive.
COc1ccccc1/C=N/NC(=O)CC(=O)NCc1ccccc1 was read as Mtb BioA inh 1.7, Yp Topo-I inh 8.3, TcdB GH inh 10.5*, FadD28 FP inh -4.8 and Vc quorum ag -0.8.
`Cc1ccnc(N2C(=O)c3cccc4c([N+](=O)[O-])ccc(c34)C2=O)c1` gave Mtb BioA inh -1.5, Yp Topo-I inh 3.9, TcdB GH inh 0.2, FadD28 FP inh -3.9 and Vc quorum ag 6.2.
COCC(=O)N1[C@@H](CO)[C@@H](c2ccccc2)C12CN(Cc1ccccc1)C2 was read as TcdB GH inh -2.9.
`COc1ccc(SC[C@H](C)CN2CC[C@H](NC(=O)OCc3ccccc3)CCC2=O)cc1` gave Mtb BioA inh -1.0, Yp Topo-I inh 17.4, TcdB GH inh 10.2*, FadD28 FP inh -3.6 and Vc quorum ag -0.6.
Screening Cc1ccc(Nc2ccc(N)cc2S(=O)(=O)O)cc1 returned Mtb BioA inh 3.6, Yp Topo-I inh -1.9, TcdB GH inh 0.1, FadD28 FP inh 84.5* and Vc quorum ag -7.7.
Screening O=C(Nc1ccccc1)N1C[C@H]2[C@@H](c3ccccc31)[C@H](CO)N2C(=O)c1cccnc1 returned Mtb BioA inh -5.4 and TcdB GH inh -0.7.

Bioassay records (PubChem)
